Measurements reported in ChEMBL document CHEMBL3988442, “University of Dundee, Small-Polar-MMV Screening Library” (2021).
In all, about 48,000 compounds went through this assay and about 13,000 (27%) showed an effect of 50% or more. The list shows a part of the results.

These compounds were tested on Wolbachia pipientis (assay: Anti-Wolbachia Cell-Based Screen). Conditions: 5 µM.
Format: functional
Parameters: scale not given: in the data most compounds retested in dose-response had high values

Row | Compound | Percent Effect
1 | CC(NC(=O)Nc1nnc(-c2ccccn2)s1)C(=O)OC(C)(C)C (stereo not drawn) | 4.269%
2 | CC(O)c1cn(CC2CCN(C(=O)c3cscn3)CC2)nn1 (stereo not drawn) | -31.81%
3 | CCc1cnc(NCC(c2ccncc2)N2CCOCC2)nc1 (stereo not drawn) | -11.49%
4 | COc1cc(NC(=O)c2cscn2)ncn1 | -4.682%
5 | O=C1NC2(CCN(C(=O)c3ccnnc3)CC2)CC1c1ccccc1 (stereo not drawn) | 95.48%
6 | Cc1ccccc1CC(=O)NCCNc1nccc(C(F)(F)F)n1 | -4.75%
7 | Cc1ccc(C)c(Oc2ccc(CNC(=O)C3CCS(=O)(=O)C3)cn2)c1 (stereo not drawn) | -2.907%
8 | CC(CO)NCc1csc2c1CCCC2 (stereo not drawn) | 1.325%
9 | Cn1c(CNc2c(F)cccc2-n2cccn2)cc(=O)n(C)c1=O | -1.066%
10 | Cn1nccc1C(=O)N1CCN(C(=O)C2CC2)[C@@H]2CS(=O)(=O)C[C@@H]21 | 14.29%
11 | Cc1ccc(NC2CCN(C(=O)C(C(C)C)n3cncn3)CC2)nn1 (stereo not drawn) | 114.7%
12 | Cc1ccc2cccc(S(=O)(=O)N(C)CC3CCN(C)C3)c2n1 (stereo not drawn) | 116.7%
13 | Cn1ccc(C(=O)Nc2nc(-c3ccc4c(c3)CCO4)cs2)cc1=O | -8.772%
14 | Cc1n[nH]c2ncc(CNC3CCN(Cc4ccccn4)CC3)cc12.Cl | 0.2679%
15 | Cc1cc(NC(=O)CN2CCC(N3CCNC3=O)CC2)on1 | 131.4%
16 | CN1C(=O)C(c2cccnc2)CC12CCN(Cc1nccs1)CC2 (stereo not drawn) | 106.4%
17 | O=C(c1cccnc1N1CCOCC1)N1CCCC1Cn1cccn1 (stereo not drawn) | 1.919%
18 | O=C(CCc1nccs1)N1CCCC(n2cccn2)C1 (stereo not drawn) | 73.36%
19 | Cc1cc(N2CCN(Cc3ccc(C)o3)CC2)cc(C)n1 | 4.051%
20 | CCn1cnnc1CNC(=O)N(C)Cc1ccccc1OC | -13.71%
21 | CCN(CC)Cc1cn2c(n1)CN(C1CCOC1)CC2.O=C(O)C(F)(F)F.O=C(O)C(F)(F)F (stereo not drawn) | 96.5%
22 | COc1ccc(Oc2ncccc2NC(=O)N2CCOCC2)cc1 | 2.048%
23 | O=C(NCc1ccco1)C1CCCN1Cc1nc(-c2ccco2)no1 (stereo not drawn) | -1.216%
24 | O=C(O)C(F)(F)F.O=S(=O)(C1CC1)N1CCn2cc(CNc3ccccn3)nc2C1 | -1.604%
25 | Cc1ccc(CN2CC[C@@H]3O[C@@H](C(=O)N4CCN(C)CC4)C[C@@H]32)cc1.O=C(O)C(F)(F)F.O=C(O)C(F)(F)F | 117.4%
26 | Cc1nc(C(=O)N2CCCC2c2cncc(CN3CCCC3)n2)co1 (stereo not drawn) | 62.39%
27 | Cn1ncc(C(=O)OCC2CCN(c3ccccc3)C2)c1C(F)F (stereo not drawn) | 4.797%

Row | Compound | Percent Effect
28 | COc1ccc(-c2cc(N)on2)cc1 | 77.55%
29 | CC(=O)Nc1nc(-c2ccccc2)c[nH]1 | -21.73%
30 | c1cncc(COCC2CN(Cc3ccco3)Cc3nccn3C2)c1 (stereo not drawn) | 6.885%
31 | CCNc1ncc(CN2C[C@@H](C(=O)O)[C@H](C3CC3)C2)cn1 | -13.99%
32 | CCCC(=O)N1CCN(CCN(C)C)c2nc(C)ccc2C1.O=C(O)C(F)(F)F.O=C(O)C(F)(F)F | -16.06%
33 | CC(C#N)CSc1ccccc1NCC(=O)NC(=O)NC(C)(C)C (stereo not drawn) | -19.45%
34 | Cn1cc(CN2CC[C@@H]3[C@@H]2CCN3C(=O)c2cccc(F)c2)cn1.O=C(O)C(F)(F)F | -56.05%
35 | O=C(O)C(F)(F)F.O=C1CC2(CCN(CCO)C2)CN1c1cccc(F)c1 (stereo not drawn) | 6.062%
36 | C[C@@H]1CN(C(=O)c2cc(Cn3cnc4ccccc43)on2)C[C@H](C)O1 | -0.2425%
37 | CCOc1ccc(NC(=O)c2cccc(OC)c2OC)cc1 | 0.2949%
38 | COc1ccccc1-c1cc(NC(=O)CCC2CCCO2)[nH]n1 (stereo not drawn) | 4.714%
39 | COc1ncc(Cl)c(NCc2ccc([S+](C)[O-])cc2)n1 (stereo not drawn) | -2.144%
40 | CCN1CCN(C(=O)c2ccc3c(c2)NC(=O)CN3)[C@H]2CS(=O)(=O)C[C@H]21 | 7.083%
41 | COc1cc(F)c(C(C)NC(=O)c2cccnc2C)cc1OC (stereo not drawn) | -13.32%
42 | CCc1nc(N)nc(NCc2cnn3cccnc23)c1C | -10.8%
43 | Cc1ccccc1N1CCN(c2ccncn2)C(C)C1 (stereo not drawn) | 0.9098%
44 | Cc1nc2c(c(NCC(=O)NC(C)C)n1)Cc1ccccc1OC2 | 92.9%
45 | CCOc1ccc(OCC)c(NCc2cc(C)on2)c1 | -0.4612%
46 | CCc1nc2n(n1)CC(NCc1noc(-c3ccccc3)n1)CC2 (stereo not drawn) | -10.54%
47 | CC(C)(NC(=O)Cc1ccccc1F)C(C)(C)C(=O)O | 10.54%
48 | Cc1cnc(NCc2ccc(S(=O)(=O)N(C)C(C)C)cc2)nc1C | -3.312%
49 | CCN1Cc2ccccc2CC2(CCN(C)CC2)C1=O | 106.4%
50 | Cc1nn(C)c(C)c1CN(C(=O)c1cc(Cl)c[nH]c1=O)C(C)C | -11.33%
51 | Cc1ccc(C(=O)N2CC[C@@H]3CN(C4CCOCC4)CCO[C@@H]3C2)o1.O=C(O)C(F)(F)F | 105.9%
52 | CN1CCCC2(CCN(c3cccc(C#N)n3)C2)C1=O (stereo not drawn) | 8.303%
53 | Cl.NCC(=O)N1CCC(c2ccnc(Nc3cc(C(F)(F)F)ccn3)n2)C1 (stereo not drawn) | 119.4%
